Measured values reported in PubChem BioAssay AID1159580 (chemical genetic matrix, 2015).
Among all 5,500 compounds or so, about 2,000 (36%) were called active. Not shown: some 18% with an inconclusive outcome. No stated cut-off is given here; in the data, active means normalized growth mostly below about 0.91 (no sharp cut-off); inconclusive means no clear call, values can overlap the other calls; inactive means mostly above about 0.92. Some of the results follow.

Test: chemical genetic growth profiling, strain panel (AID 1159580);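 further: tested at 20 µM; growth read once vehicle control cultures reached saturation at 30 °C; 1 = growth at the plate median or of vehicle wells; lower values mean less growth of the strain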
Settings: growth OD
[1] = S. cerevisiae deletion strains, locus YAL013W, strain DEP1, hits give low values
[2] = S. cerevisiae deletion strains, locus YBR229C, strain ROT2, hits give low values
[3] = S. cerevisiae deletion strains, locus YDL101C, strain DUN1, hits give low values
[4] = S. cerevisiae deletion strains, locus YDL134C, strain PPH21, hits give low values
[5] = S. cerevisiae deletion strains, locus YDR150W, strain NUM1, hits give low values
[6] = S. cerevisiae deletion strains, locus YEL061C, strain CIN8, hits give low values
[7] = S. cerevisiae deletion strains, locus YGR078C, strain PAC10, hits give low values
[8] = S. cerevisiae deletion strains, locus YHR030C, strain SLT2, hits give low values
[9] = S. cerevisiae deletion strains, locus YHR087W, strain rtc3, hits give low values
[10] = S. cerevisiae deletion strains, locus YJR043C, strain POL32, hits give low values
[11] = S. cerevisiae deletion strains, locus YJR075W, strain HOC1, hits give low values
[12] = S. cerevisiae deletion strains, locus YKL190W, strain CNB1, hits give low values
[13] = S. cerevisiae deletion strains, locus YLR039C, strain RIC1, hits give low values
[14] = S. cerevisiae deletion strains, locus YLR058C, strain SHM2 (second series), hits give low values
[15] = S. cerevisiae deletion strains, locus YLR085C, strain ARP6, hits give low values
[16] = S. cerevisiae deletion strains, locus YLR262C, strain YPT6, hits give low values
[17] = S. cerevisiae deletion strains, locus YML094W, strain GIM5, hits give low values
[18] = S. cerevisiae deletion strains, locus YMR219W, strain ESC1, hits give low values
[19] = S. cerevisiae deletion strains, locus YMR307W, strain GAS1, hits give low values
[20] = S. cerevisiae deletion strains, locus YNL128W, strain TEP1, hits give low values
[21] = S. cerevisiae deletion strains, locus YNL153C, strain GIM3, hits give low values
[22] = S. cerevisiae deletion strains, locus YNL298W, strain CLA4 (second series), hits give low values
[23] = S. cerevisiae deletion strains, locus YNL322C, strain KRE1, hits give low values
[24] = S. cerevisiae deletion strains, locus YNR030W, strain Alg12, hits give low values
[25] = S. cerevisiae deletion strains, locus YPL055C, strain LGE1, hits give low values
[26] = S. cerevisiae deletion strains, locus YPR135W, strain CTF4, hits give low values
[27] = S. cerevisiae deletion strains, locus YPL241C, strain CIN2, hits give low values

Measured: normalized growth

CC1=NN(c2cccc(S(N)(=O)=O)c2)C(=O)C1
inactive: [1] 1.01 | [2] 1 | [3] 1.03 | [4] 0.978 | [5] 0.985 | [6] 1 | [7] 1 | [8] 1.04 | [9] 1.01 | [10] 0.999 | [11] 1.03 | [12] 0.985 | [13] 0.975 | [14] 0.998 | [15] 1.04 | [16] 0.952 | [17] 1.12 | [18] 1.01 | S. cerevisiae deletion strains, locus YMR263W, strain SAP30, hits give low values 0.994 | [19] 1.04 | [20] 0.977 | [21] 1.01 | [22] 1.01 | [23] 1.01 | [24] 0.999 | [25] 1.03 | [26] 1.08

Cc1ccc(=O)n(-c2ccccc2)c1
inactive: [1] 1 | S. cerevisiae deletion strains, locus YAL040C, strain CLN3, hits give low values 1.01 | S. cerevisiae deletion strains, locus YCL061C, strain MRC1 (second series), hits give low values 1 | S. cerevisiae deletion strains, locus YDR363W, strain ESC2, hits give low values 1 | S. cerevisiae deletion strains, locus YER002W, strain NOP16, hits give low values 0.975 | [7] 1.02 | [20] 0.991 | S. cerevisiae deletion strains, locus YNL175C, strain NOP13, hits give low values 1 | S. cerevisiae deletion strains, locus YNL197C, strain WHI3, hits give low values 1.01 | S. cerevisiae deletion strains, locus YNL224C, strain SQS1, hits give low values 1.01 | [23] 0.998 | S. cerevisiae deletion strains, locus YOR083W, strain WHI5 (second series), hits give low values 1.01 | [25] 1.02 | [27] 1

CC(C)(C)C1=NN(c2ccccc2)C(=O)C1
active: [13] 0.666 | [15] 0.637 | [16] 0.707 | S. cerevisiae strains, strain wild type, hits give low values 0.884
inactive: [1] 0.973 | [2] 0.959 | S. cerevisiae deletion strains, locus YCL061C, strain MRC1, hits give low values 0.966 | [3] 0.983 | [4] 0.975 | [5] 0.952 | [6] 0.994 | [7] 0.956 | [8] 0.863 | [9] 1 | [10] 1.01 | [11] 0.939 | [12] 0.956 | [14] 0.972 | [17] 0.984 | [18] 0.966 | [19] 0.803 | [21] 0.981 | [22] 0.929 | [23] 0.981 | [24] 0.888 | S. cerevisiae deletion strains, locus YOL006C, strain TOP1, hits give low values 0.808 | [25] 1.03 | [27] 0.89 | [26] 0.656
